102 compounds from PubChem BioAssay AID2315 (National Center for Advancing Translational Sciences (NCATS), 2010) can be followed below.

Values joined by “and” are separate entries in the source; they are usually repeats but may differ in a detail not shown here. Equal entries are not always repeated. Out of some 290,000 compounds screened, about 27,000 (9.3%) were called active. Rule as the data show it: active = inhibition mostly above about 28% (no sharp cut-off); inactive = mostly below about 43%. Only a selection was taken, and actives are over-represented in it overall.

The test is described as follows: A qHTS for Small Molecule Inhibitors of Shiga Toxin. Also: 0% is about no effect. The following applies: Vero cells, Shiga toxin protein synthesis inhibition reporter; at 38.7 µM, active compounds read high.
As to `Cc1onc(-c2ccccc2)c1C(=O)N1CCN(S(=O)(=O)c2ccccc2C(F)(F)F)CC1`, the inhibition was 61.7% (inactive).
On to `Cc1ccc(C(=O)NC2CC(C)(C)NC(C)(C)C2)c(C)c1`, for which the inhibition was -6.82% (inactive).
With `O=C(c1cccc([N+](=O)[O-])c1)N1CCN(C(=O)c2ccco2)CC1`, the inhibition was -3.08% (inactive).
Consider `Cc1cccc(CSc2nnc(NC(=O)CSc3nnc(C)s3)s2)c1`, for which the inhibition is -22% (inactive).
Take `CC(=O)Nc1ccc(S(=O)(=O)N2CCN(C3CCCCCCC3)CC2)cc1`: the inhibition is -14.3% (inactive).
Turning to `COc1cccc(-c2cc(C(=O)N/N=C/c3ccc(OC)c(COC(C)=O)c3)c3ccccc3n2)c1`, the inhibition is 13.2% (inactive).
`CN1OC(COC(=O)c2ccc(Cl)cc2)CC1c1ccccc1` (configuration not stated): the inhibition was 50.7% (active).
On to `C=CCn1cc(Cl)cc(C(=O)Nc2ccccc2)c1=O`, for which the inhibition is 16.8% (inactive).
The value for `CCOc1ccc(-n2c(SCC(=O)Nc3ccc(OC)cc3)nc3sc4c(c3c2=O)CCN(C)C4)cc1` was 4.16% (inactive).
In the case of `CSCCC(Nc1nc2ccccc2s1)C(=O)O` (configuration not stated) it was -3.96% (inactive); in that of `O=C(COC(=O)c1cc2c(s1)CCCC2)NCc1ccccc1Cl`, 7.81% (inactive); in that of `O=C(c1cc(-c2ccc(O)cc2)on1)N1CCCc2ccccc21`, 91.2% (active).
As to `Cc1ccc(C23CC4CC(CC(C(=O)NCC(=O)O)(C4)C2)C3)cc1`, the inhibition is -7.52% (inactive).
In the case of `Oc1ccccc1-c1cc(-c2ccc(Cl)cc2)n[nH]1` it was 151% (active).
For the compound `CCCOc1ccc(-c2c(C(=O)N/N=C/c3ccco3)nnn2-c2nonc2N)cc1`, the inhibition is -3.97% (inactive).
As for `Nc1nnnn1/N=C/c1cccc(Br)c1`, the inhibition is 18.9% (inactive).
Consider `Cc1nn(CCOc2ccccc2)c(=O)n1-c1ccccc1F`, for which the inhibition is 72.3% (active).
Consider `COc1cccc2cc(C(N)=O)/c(=N\NC(=O)c3ccccc3)oc12`, for which the inhibition was 97% (active).
Turning to `COc1ccccc1/C=C/C(=O)NC1CC2CCC1C2` (configuration not stated), the inhibition was 12.2% (inactive).
In the case of `Cc1nc(CNS(=O)(=O)c2cccnc2)cs1`, the inhibition was -1.16% (inactive).
Take `CCC1(CC)NC(=O)N(Cc2nc3ccccc3s2)C1=O`: the inhibition was 26.9% (active).
Turning to `O=C(O)c1cc2c(cc1NC(=O)c1c(F)cccc1Cl)OCCCO2`, the inhibition was -14.4% (inactive).
In the case of `O=C(NCCN1CCOCC1)c1ccc2c(c1)ncn2C1CCCC1` it was -8.3% (inactive); in that of `CSCCC(NS(=O)(=O)c1ccc(C)cc1)C(=O)NCCc1c[nH]c2ccccc12` (configuration not stated), -5.02% (inactive); in that of `O=C(CN1C(=O)COc2ccc(Cl)cc21)Nc1ccc(N2CCOCC2)cc1`, -16.6% (inactive).
Regarding `O=S(=O)(Nc1ccccc1)c1ccc(NS(=O)(=O)c2cccs2)cc1`, the inhibition was -2.44% (inactive).
For `Nc1nonc1-c1noc(-c2ccc(Br)o2)n1`, the inhibition is 24.2% (inactive).
Take `COc1cc(CC(=O)N2CCC(n3nccc3NC(=O)C3CC3)CC2)cc(OC)c1OC`: the inhibition was -10.9% (inactive).
Regarding `Cc1cccc(C(=O)Nc2ccccc2-c2nnn(CC(=O)Nc3ccc4c(c3)OCCO4)n2)c1`, the inhibition is -7.74% (inactive).
The value for `COc1ccc(-c2csc3nc(-c4ccccc4F)oc(=O)c23)cc1OC` was 1.32% (inactive); that for `O=S(=O)(c1ccccc1)c1nc(-c2ccccc2)oc1NCCCN1CCOCC1` was -13.1% (inactive).
`Clc1ccc2nc(CSc3ccccc3)cn2c1`: the inhibition was 31.5% (active).
`Cc1nc2ccccc2c2oc(C(=O)NCC3CCCO3)cc12` (configuration not stated): the inhibition is -16% (inactive).
As to `CCN(CC)c1ccc(NC(=O)c2ccc(Cl)nc2)cc1`, the inhibition was 18.4% (inactive).
Consider `COc1ccc(S(=O)(=O)NC(C)c2ccccc2)cc1C(=O)N1CCCCC1` (configuration not stated), for which the inhibition was -7.47% (inactive).
Regarding `CC1(C)c2[nH]c3ccccc3c2C[C@H]2C(=O)N(N)CC(=O)N21`, the inhibition was 11.8% (inactive).
In the case of `Cc1ccccc1-c1nc(CS(=O)(=O)CC(=O)NC(C)c2ccccc2)c(C)o1` (configuration not stated) it was -2.18% (inactive); in that of `COc1cc(-c2noc(C3CCCN(S(=O)(=O)c4cccc(Cl)c4)C3)n2)cc(OC)c1OC` (configuration not stated), -8.14% (inactive).
The value for `COc1ccccc1C(=O)Nc1ccc(OCc2nnc3c4ccccc4c(C)nn23)cc1` was 6.17% (inactive).
For the compound `CN1CCN(Cc2c(C(=O)N3CCc4ccccc4C3)nc3ccc(Cl)cn23)CC1`, the inhibition is -6.16% (inactive).
Consider `O=C1COc2ccc(S(=O)(=O)NCCc3ccc(Cl)cc3)cc2N1`, for which the inhibition was 2.79% (inactive).
With `N#Cc1c(Cl)nc(-c2cccnc2)nc1-c1ccccc1`, the inhibition is -3.23% (inactive).
`COc1ccc(C(=O)COC(=O)Cn2cnc3c2c(=O)n(C)c(=O)n3C)c(OC)c1`: the inhibition is -5.14% (inactive).
As to `O=C(COc1ccc(Cl)cc1)NCCSc1ccccc1`, the inhibition was -8.84% (inactive).
`O=C(Nc1ccccc1N1CCOCC1)c1csc2c1CCCC2`: the inhibition is 11.3% (inactive).
For `CCOC(=O)Cn1c(=O)sc2cccc(Cl)c21`, the inhibition is -13.7% (inactive).
On to `COC(=O)c1sc2ncccc2c1OCc1ccc(Cl)cc1Cl`, for which the inhibition was 6.72% (inactive).
Take `CCOc1ccc(C(=O)Nc2cc(OC)ccc2OC)cc1`: the inhibition was 25.5% (inactive).
On to `Fc1cc(F)c2nc(N3CCOCC3)sc2c1`, for which the inhibition is 87.4% (active).
`Cc1nn(C(C)C(=O)NCCC2=CCCCC2)c(=O)c2nn(-c3ccccc3)c(C)c12` (configuration not stated): the inhibition is 18.5% (inactive).
For the compound `COC(=O)c1ccc(CN2CCCC(C(=O)Nc3cccc(-n4cnnn4)c3)C2)cc1` (configuration not stated), the inhibition is -11.4% (inactive).
Regarding `CCOC(=O)C1(Cc2cccc(OC)c2)CCN(C(C)COC)CC1` (configuration not stated), the inhibition is -0.932% (inactive).
`Cc1ccc(S(=O)(=O)N(Cc2cc3ccccc3[nH]c2=O)CC2CCCO2)cc1` (configuration not stated): the inhibition was -2.48% (inactive).
Consider `CC1=C(C(=O)OC(C)(C)C)C(c2ccc(Br)cc2)NC(=O)N1CCCC(=O)O` (configuration not stated), for which the inhibition was 9.92% (inactive).
As for `Cc1c(C)c(C)c(S(=O)(=O)NCCc2ccccn2)c(C)c1C`, the inhibition is -12.6% (inactive).
In the case of `Cc1[nH]c2ccc(C(=O)N3CCN(C)CC3)cc2c1C` it was 45.9% (active); in that of `Cc1cc(S(=O)(=O)NCc2ccccn2)c(Cl)cc1Cl`, -4.73% (inactive); in that of `CCn1cc(CCC(=O)NCc2ccc(F)cc2)c2ccccc21`, -4.61% (inactive).
In the case of `Cc1ccccc1CSc1nnc(Cn2c(=O)sc3ccccc32)n1C` it was -3.34% (inactive).
With `CC(C)=C(NC(=O)c1ccco1)C(=O)NCCc1nc2ccccc2[nH]1`, the inhibition was 7.12% (inactive).
As to `Cc1cccc(NS(=O)(=O)c2ccc([N+](=O)[O-])cc2)n1`, the inhibition is 12.1% (inactive).
In the case of `Cc1ccc(O)c(CNc2nc3ccccc3n2C)c1` it was 75.2% (active).
For the compound `O=C(O)c1ccc(N/N=C/c2cn(-c3ccccc3)nc2-c2cccs2)cc1`, the inhibition is 46.3% (inactive).
In the case of `Cc1nn(-c2ccc([N+](=O)[O-])cc2)c(N)c1-c1ccccc1` it was 86.7% (active).
For the compound `CCOC(=O)CSc1nnc(-c2ccco2)n1C`, the inhibition was -1.54% (inactive).
For the compound `Cc1cccc(NC(=O)C2CCN(C(=O)NC3CCCCC3)CC2)c1`, the inhibition is -14.2% (inactive).
Consider `COc1ccc(-c2onc(C)c2-c2ccc3c(c2)OCCO3)c(O)c1`, for which the inhibition was -15% (inactive).
In the case of `Cn1nc(-c2ccccc2)c2cc([N+](=O)[O-])ccc21`, the inhibition was -6.77% (inactive).
Take `CN(C(=O)c1cccc([N+](=O)[O-])c1)c1ccccc1C(=O)NCc1ccccc1`: the inhibition was -10.6% (inactive).
Turning to `CSc1nnc(-c2ccc(C(F)(F)F)cn2)o1`, the inhibition was 47.1% (active).
As to `CC(=O)Nc1c2c(nn1-c1cccc(C)c1)CSC2`, the inhibition is -5.43% (inactive).
`O=C(NCCSc1ccccc1)c1ccco1`: the inhibition was 80.2% (active).
For `Cc1ccc(S/C(=N\S(=O)(=O)c2ccc(Cl)cc2)c2ccccc2)cc1`, the inhibition was 11.1% (inactive).
With `Cc1cc(C(=O)CSc2nc(N)cc(=O)[nH]2)c(C)n1Cc1ccco1`, the inhibition was -5.79% (inactive).
In the case of `CS(=O)(=O)N(CC(=O)N1CCN(Cc2ccccc2)CC1)c1ccc2c(c1)OCCO2` it was -18.5% (inactive); in that of `COc1ccc2cc(C(=O)O)n(CC(=O)c3ccccc3)c2c1`, -10.5% (inactive).
For the compound `O=C(CSc1ccc(-c2ccccn2)nn1)Nc1ccccc1`, the inhibition was 47% (active).
As to `CN(CCC1CCOCC1)C(=O)CC1C(=O)NCCN1Cc1cccc(F)c1` (configuration not stated), the inhibition was -4.33% (inactive).
In the case of `COc1ccc2nc(SCc3ccccc3)nc(C)c2c1`, the inhibition is 70.1% (active).
Turning to `Cc1cccc(NC(=O)Nc2nnc(-c3ccccc3)o2)c1`, the inhibition was -5.35% (inactive).
In the case of `Cc1occc1C(=O)NNC(=S)NCC(C)C` it was -8.32% (inactive); in that of `COc1ccc(C(CNC(=O)COc2ccccc2OC)N2CCCCC2)cc1` (configuration not stated), -20.7% (inactive).
The value for `Cc1cccn2c(=O)c3cc(C(=O)NCC4CCCO4)c(=N)n(Cc4ccc(F)cc4)c3nc12` (configuration not stated) was -2.34% (inactive); that for `CC(=O)Oc1cccc(N2C(=O)CC(Nc3ccc(N4CCOCC4)cc3)C2=O)c1` (configuration not stated) was 58.2% (active).
For `COc1ccc(C2C3=C(OC(C)=O)c4ccccc4C3=Nc3c2c(=O)n(C)c(=O)n3C)cc1` (configuration not stated), the inhibition was -4.21% (inactive) and -6.55% (inactive).
Take `Cc1cccc(NC(=O)c2sc3nc(N4CCOCC4)c4c(c3c2N)CCCC4)c1`: the inhibition is 30.8% (inactive).
With `CC(=O)N1CCc2c(sc(NC(=O)CCS(=O)(=O)c3ccccc3)c2C#N)C1`, the inhibition is 17.3% (inactive).
On to `COCCNC(=O)c1ccc2nc(Cc3ccc(OC)c(OC)c3)oc2c1`, for which the inhibition was 30.7% (active).
The value for `CCOC12CC(C)(C)CC(C)(CC3=C1C(=O)CC(C)(C)C3)C2` (configuration not stated) was -2.06% (inactive); that for `O=[N+]([O-])c1ccccc1/C=C/CN1CCCC(CO)C1` (configuration not stated) was -4.92% (inactive); that for `CCOc1ccc(NC(=S)N2CCC(NC(=O)c3ccccc3)CC2)cc1` was -10.8% (inactive).
For the compound `O=C(Oc1cccc(C(=S)N2CCOCC2)c1)c1cccc(Cl)c1`, the inhibition was -28.3% (inactive).
In the case of `COc1ccc(Cc2cc(-c3ccc(F)cc3)n[nH]c2=O)cc1` it was 41.9% (active); in that of `O=C(N/N=C/c1coc2ccccc2c1=O)c1cc2ccccc2o1`, -15.3% (inactive).
As for `Cc1ccc(-n2ncc(C(=O)NC3CC3)c2C2CCN(C(=O)OC(C)(C)C)CC2)c(C)c1`, the inhibition was 16.2% (inactive).
Consider `COc1ccc(C(=O)COC(=O)c2ccc3ccccc3n2)cc1`, for which the inhibition was 28.4% (inactive).
`O=C1c2ccccc2C(=O)N1CCCc1nc(-c2ccccc2)no1`: the inhibition is 8.99% (inactive).
Consider `COc1cccc(NC(=O)CN2CCN(c3nc(-c4cccc(OC)c4)cs3)CC2)c1`, for which the inhibition was -2.33% (inactive).
For the compound `COCCNC(=O)c1ccccc1-c1nc(-c2ccccc2Cl)no1`, the inhibition is 79.4% (active).
Consider `CC1CCN(C2=NC(=O)/C(=C/c3cn[nH]c3-c3ccccc3)S2)CC1`, for which the inhibition is -0.314% (inactive).
In the case of `Cc1cccc(C(=O)c2cccc(C)c2)c1`, the inhibition is 43.6% (inactive).
As for `CC(C)(C)c1ccc(SCCc2ccncc2)cc1`, the inhibition was 69.1% (active).
